Records with an inconclusive call do not appear. The source made the active and inactive calls. Calls come from the whole dose curve; as a rule, active = well fitted inhibition curve with a large enough effect; inconclusive = small, poorly fitted or top-dose-only effect; inactive = flat fitted curve, though single readings scatter.
What follows are molecules tested on HACAT (assay: qHTS assay to identify novel small-molecules to repurpose for Merkel cell carcinoma treatment (AID 1296009; note: nearly all actives have a fitted effect of over 60% in size)). Conditions: MCC and control cell lines, CellTiter-Glo viability, 72 h; at 44.8 µM (top of the series) unless noted.
Method in brief: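 Viability readout: ATP luminescence (CellTiter-Glo) after 72 hr drug exposure at 37 degree celsius. Dose-response format was 8 points for NPC and 11 points for MIPE; data normalized to in-plate controls.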

Which outcome does the source give for `CCOC(=O)[C@H](CCc1ccccc1)CC1(C(=O)N[C@H]2CCc3ccccc3N(CC(=O)O)C2=O)CCCC1` here?
The outcome was “inactive”.

For `O=C(c1ccc(NS(=O)(=O)c2cccc3cccnc23)cc1)N1CCN(CC2CC2)CC1`, which outcome is on record?
The outcome was “inactive”.

Which outcome does the source give for `CCCC(N[C@@H](C)C(=O)N1[C@H](C(=O)O)C[C@@H]2CCCC[C@@H]21)C(=O)OCC` (stereo partly drawn) here?
Its outcome is “inactive”.

For `C=CC(C)(O)CC/C=C(\C)C(=O)OC1CC2(C(=O)O)CCC3(C)C(=CCC4C5(C)CCC(OC6OC(COC7OCC(O)C(O)C7O)C(O)C(OC7OCC(O)C(O)C7O)C6OC6OC(CO)C(O)C(O)C6OC6OCC(O)C(O)C6O)C(C)(C)C5CCC43C)C2CC1(C)C` (stereo not drawn), which outcome is on record?
The outcome was “inactive [at 9.27 µM]”.

`CC1=C2C(=O)C=C(CO)[C@@H]2[C@H]2OC(=O)[C@H](C)[C@@H]2[C@@H](O)C1` was tested. Which outcome did it give?
The outcome was “inactive”.

With `C/C=C(\C)C(=O)O[C@@H]1CC2[C@@H](CC=C3C[C@@H](O[C@H]4C[C@H](OC)[C@H](O[C@H]5C[C@H](OC)[C@H](O[C@H]6C[C@H](OC)[C@H](O[C@H]7C[C@@H](OC)[C@H](O[C@@H]8O[C@H](CO)[C@@H](O)[C@H](O)[C@H]8O)[C@@H](C)O7)[C@@H](C)O6)[C@@H](C)O5)[C@@H](C)O4)CC[C@@]32C)[C@@]2(O)CC[C@H](C(C)=O)[C@@]12C` (stereo partly drawn) as the molecule, how does the outcome read?
Its outcome is “inactive [at 9.27 µM]”.

Which outcome does the source give for `CC1CCC2(C)C(CC(O)C(O)C23CO3)C1(C)CCC1=CC(=O)OC1O` (stereo not drawn) here?
Its outcome is “inactive; activator”.

How did the outcome turn out when `Cc1c(N2C(=O)c3ccc(C(=O)O)cc3C2=O)c(=O)n(-c2ccccc2)n1C` was run?
The outcome was “inactive”.

Which outcome does the source give for `COc1ccc(C(O[C@@H]2O[C@H](CO)[C@@H](O)[C@H](O)[C@H]2O)C(CO)Oc2ccc(/C=C/CO)cc2OC)cc1O` (stereo partly drawn) here?
Its outcome is “inactive [at 17.4 µM]”.

For `COc1ccccc1[C@@H]1C2=C(CC(C)(C)CC2=O)Nc2n[nH]c(C(F)(F)F)c21`, which outcome is on record?
Its outcome is “inactive”.

Which outcome does the source give for `C[C@]1(OC(=O)/C=C/c2ccccc2)C[C@H](O)[C@]2(O)C=CO[C@@H](O[C@@H]3O[C@H](CO)[C@@H](O)[C@H](O)[C@H]3O)C12` (stereo partly drawn) here?
The outcome was “inactive [at 17.4 µM]”.

With `CC(=O)N[C@H]1CCN(c2ccc(C3=NOC(CN[S+](=O)([O-])C(C)C)C3)cc2F)C1` (stereo partly drawn) as the molecule, how does the outcome read?
Its outcome is “inactive”.

With `Cc1cc(O)cc(Oc2cc(C)c(C(=O)O)c(O)c2)c1` as the molecule, how does the outcome read?
Its outcome is “inactive”.

With `C=C1C(OC(C)=O)C(=O)C2C(C)(C)C(OC(C)=O)CCC2(C)C1CC(OC(C)=O)/C(C)=C/COC(C)=O` (stereo not drawn) as the molecule, how does the outcome read?
The outcome was “inactive [at 17.4 µM]”.

How did the outcome turn out when `C/C=C1/[C@H](O[C@@H]2O[C@H](CO)[C@@H](O)[C@H](O)[C@H]2O)OC=C(C(=O)OC)[C@H]1CC(=O)O[C@@H]1O[C@H](CO)[C@@H](O)[C@H](O)[C@H]1O` was run?
The outcome was “inactive [at 17.4 µM]”.

`COc1cc([C@H]2OC[C@@H]3[C@@H](c4ccc(O[C@@H]5O[C@H](CO)[C@@H](O)[C@H](O)[C@H]5O)c(OC)c4)OC[C@]23O)ccc1O` was tested. Which outcome did it give?
The outcome was “inactive [at 17.4 µM]”.

Which outcome does the source give for `CNc1nc(Nc2cnn([C@H]3CCN(C4COC4)C[C@@H]3F)c2Cl)ncc1C(F)(F)F` here?
The outcome was “inactive”.

How did the outcome turn out when `C=C1CCC(OC(C)=O)C2(C)CC3(O)OC(=O)C(C)=C3CC12` (stereo not drawn) was run?
The outcome was “inactive”.

Reference: PubChem BioAssay (NCATS)
